Most compounds without a hit are left out; they make up all but 3.5% or so of the library.
MITF inh – MITF inhibitors, primary screen, biochemical, AlphaScreen, human; Microphthalmia-associated transcription factor (Homo sapiens), O75030; AlphaScreen MITF homodimerization, bead proximity signal; inhibition, % at 2.6 µM; 650,000 compounds, 0.91% hits; in the data active = inhibition above about 50%;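 also: 0% = vehicle wells with protein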
Target sequence (O75030 whole entry, looked up): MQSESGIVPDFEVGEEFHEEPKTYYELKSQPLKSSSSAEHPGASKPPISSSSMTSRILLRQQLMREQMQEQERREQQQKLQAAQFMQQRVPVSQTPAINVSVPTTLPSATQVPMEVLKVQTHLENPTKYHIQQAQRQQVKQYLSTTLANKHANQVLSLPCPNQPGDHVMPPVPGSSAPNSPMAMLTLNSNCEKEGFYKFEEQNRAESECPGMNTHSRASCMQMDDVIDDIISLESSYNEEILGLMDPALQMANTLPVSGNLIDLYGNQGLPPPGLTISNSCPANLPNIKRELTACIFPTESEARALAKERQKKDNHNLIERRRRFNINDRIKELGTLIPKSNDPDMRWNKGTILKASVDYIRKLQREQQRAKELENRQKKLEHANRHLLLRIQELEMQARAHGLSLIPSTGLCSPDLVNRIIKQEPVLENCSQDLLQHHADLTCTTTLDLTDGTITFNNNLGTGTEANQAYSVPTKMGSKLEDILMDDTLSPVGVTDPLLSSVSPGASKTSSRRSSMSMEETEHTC
TEAD-YAP block – TEAD-YAP interaction inhibition, primary screen, TEAD-YAP interaction inhibitor project, luminescence, HEK-TIYL cells; TEAD-Gal4/YAP UAS-luciferase luminescence; inhibition, % at 9.12 µM; 640,000 compounds, 1.4% hits; in the data active = inhibition above about 32%;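 also: 0% = median of test compound wells and 100% = reference inhibitor wells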
GPR151 ag – activators of human GPR151, primary screen, cell-based, PathHunter beta-arrestin, luminescence | PathHunter beta-arrestin GPR151 cells | activation, % at 11.2 µM | 650,000 compounds, 1% hits; in the data active = activation above about 4.9%;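 also: 0% = median of compound wells and 100% = cells with positive control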
FBW7 activator – FBW7 E3 ligase activators, primary screen, biochemical, AlphaScreen, human; 650,000 compounds, 0.13% hits; normalized activity (activation), % at 26.1 µM; AlphaScreen FBW7–phospho-cyclin E peptide binding, activator screen; F-box/WD repeat-containing protein 7 (Homo sapiens), Q969H0; in the data active = normalized activity above about 1.9%;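 also: purified mutant Fbw7 with reduced substrate affinity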
GPR151 confirm – GPR151 activators, triplicate retest, confirmation, cell-based, PathHunter beta-arrestin, luminescence | shares compounds with GPR151 ag | GPR151 PathHunter beta-arrestin cells, 90 min; % of EA-reagent control over plate median | activation, % at 11.2 µM | 6,700 tested, under 10 active;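 active = mean percent activation across replicates above the confirmation screen cutoff of 4.91%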
GPR119 ag – GPR119 activators in beta-arrestin cells, counter-screen for GPR151 activator project, cell-based, PathHunter beta-arrestin, luminescence, triplicate; shares compounds with GPR151 ag; 90 min; 0 = compound-well median, 100 = enzyme-acceptor control; activation, % at 11.2 µM; 6,700 compounds, 0.3% hits; AID 1508611, 2020;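 active = mean percent activation in the counterscreen above 29.09%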;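 also: counterscreen on off-target GPR119 to flag nonselective hits from the GPR151 activator screen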
An asterisk follows results filed as active; . = not tested or not shown.

SMILES	MITF inh	TEAD-YAP block	GPR151 ag	FBW7 activator	GPR151 confirm	GPR119 ag
O=C(c1ccc(C#CC2(O)CCCCC2)cc1)N1CCN(c2ccccc2)CC1	9	1	2	0	.	.
COC(=O)c1nnn(CC(=O)Nc2cccc(F)c2)c1C(=O)OC	1	4	0	0	.	.
C=CCn1c(SCC(=O)Nc2ccccc2)nc2sc(CC)cc2c1=O	3	-2	0	0	.	.
COCCNC(=O)CNC(=O)c1nn(-c2ccc(OC)c(Cl)c2)c(=O)c2ccccc12	9	-7	0	0	.	.
OC1CCC(Nc2nc(NCc3ccccc3)c3ncn(-c4ccsc4)c3n2)CC1 (centres undefined)	7	-19	0	0	.	.
Cc1nc(C)n(-c2ccc(Nc3cc(-c4nn(-c5nccs5)cc4-c4ccccc4)ccn3)cc2)n1	3	11	0	0	.	.
O=C(NCCN1CCOCC1)c1cccc(-n2ncc3cc(Nc4ccccc4Cl)ccc32)c1	5	11	-1	0	.	.
CCCCCCOc1ccc(-c2ncc(CCCCC)cn2)cc1	0	6	5.8*	0	0	-9
O=C(c1ccco1)N1CCC(Cn2c(COc3ccccc3)nc3ccccc32)CC1	13	-23	7.5*	0	0	-11
Cc1cc(C)c(S(=O)(=O)Nc2ccc(O)c(C(=O)O)c2)cc1C	1	0	10*	0	1	-2
Cc1ccc(-c2nc(C#N)c(N(C)C)o2)cc1	4	-13	0	0	.	.
CCOc1ccc(C2Nc3ccccc3C(=O)N2c2ccc(F)c(Cl)c2)cc1 (centres undefined)	14	-46	-6	0	.	.
Fc1ccc(CN(Cc2ccccc2)C(=S)NC2CCCCC2)cc1	-7	2	2	0	.	.
N#Cc1c(NC(=O)CN2CCN(c3ccccc3F)CC2)sc2c1CCCC2	-4	-16	6.6*	0	0	8
Oc1[nH]c(=S)sc1/C=C1\C=Nc2ccc(Br)cc21	-9	-6	6.0*	0	0	6
Cc1ccc2c(c1)c(=O)c1ccccc1n2CCCC(=O)Nc1ccc(Br)cn1	-6	38*	17*	0	0	16
CCOc1ccc(N2CCN(CCNC(=O)Nc3cccc(Cl)c3)CC2)cc1	21	-1	5.5*	0	0	4
Cc1ccc(C(=O)NCC(=O)OCC(=O)c2ccc(Oc3ccc([N+](=O)[O-])cc3)cc2)cc1	13	8	0	0	.	.
Cc1ccc2nc(Cl)c3cc(C(=O)N=C4NC(=O)CN4C)sc3c2c1	0	2	6.1*	0	0	4
Cc1ccc(/C=N/NC(=O)c2cc(-c3ccccc3)n[nH]2)cc1	-5	-8	1	0	.	.
COc1ccc(CN2CCc3c([nH]c4ccccc34)C2)c(OC)c1	40	8	0	0	.	.
O=C1N/C(=N/N=C/c2ccco2)SC1Cc1ccc(Cl)cc1 (centres undefined)	22	-2	-2	0	.	.
CCNC(=O)c1ccc(I)cc1	3	-3	-1	0	.	.
CSc1ccc(CNc2ncc(-c3cccc([N+](=O)[O-])c3)n2C)cc1	50	-2	0	0	.	.
Cc1cc(Cl)ccc1NC(=O)COc1ccc(S(=O)(=O)NC2CCCC2)cc1	-6	0	2	0	.	.
SMILES	MITF inh	TEAD-YAP block	GPR151 ag	FBW7 activator	GPR151 confirm	GPR119 ag
CCOC(=O)C(Sc1nnc(-c2ccc(Cl)cc2)n1-c1ccccc1)C(C)=O (centres undefined)	0	1	0	0	.	.
CN(CCO)c1ccc(/C=N/NC(=O)c2cc3c(s2)CCCC3)cc1	-4	-9	6.2*	0	0	-6
CC(=O)c1ccc(NC(=S)Nc2cc([N+](=O)[O-])ccc2C)cc1	12	-2	6.3*	0	-1	-8
CC1=CC2=NC(=O)/C(=C\c3ccc(-c4ccccc4Cl)o3)C(=N)N2O1	8	3	1	0	.	.
Cc1ccc(CNC(=O)CCS(=O)(=O)c2ccc3c(c2)OCC(=O)N3)o1	2	0	3	0	.	.
COc1cccc2cc(C(=O)Nc3ccccc3[N+](=O)[O-])c(=O)oc12	11	-17	13*	0	0	13
CCOC(=O)N1CCC(NC(=O)c2ccc(N3CC4CC(C3)c3cccc(=O)n3C4)c(NC(=O)c3ccc(C(C)(C)C)cc3)c2)CC1 (centres undefined)	1	-13	0	0	.	.
CCOC(=O)c1c(/N=c2\oc3c(OC)cccc3cc2C(N)=O)sc2c1CCCC2	5	6	0	0	.	.
CSc1nnc(C)c(=O)n1COC(=O)c1cc2ccccc2o1	10	9	7.5*	0	-1	1
CCOC(=O)c1c(NC(=O)CSc2nnc(-c3ccco3)o2)sc(C)c1C	25	5	5.1*	0	0	-6
COc1cccc(C2=NC(C)(CC(C)C)NC(c3ccccc3O)C2)c1 (centres undefined)	2	-32	1	0	.	.
CCCCSc1nnc2c(n1)OC(C)(C)Nc1ccccc1-2	9	4	5.1*	0	0	3
COc1cc(C)c(NC(=O)Cc2ccc(F)cc2)cc1C(C)C	15	10	0	0	.	.
CCOCCn1cnc2sc(C(=O)Nc3nc4c(C)cccc4s3)c(C)c2c1=O	-18	7	0	0	.	.
CCOc1ccc(C(=O)NC(=S)Nc2cccnc2)cc1Cl	-12	-1	7.1*	0	1	16
CC(C)CCN1CCNC(=O)C1CC(=O)NCC1(c2ccccc2)CCOCC1 (centres undefined)	10	5	6.1*	0	1	5
O=C(CSCc1ccccn1)Nc1ccc2ccccc2c1	-8	-40	7.5*	0	0	9
CCOC(=O)c1cnc2c(OC)cccc2c1Nc1ccccc1OC	-3	7	-1	0	.	.
COc1cccc(C=O)c1OCc1ccc(F)cc1	-12	0	5.2*	0	1	-5
Cc1cc(C)n(-c2cccc(CN(C)C(=O)Cn3nnnc3CN3CCC(C)CC3)c2)n1	2	4	5.7*	0	0	4
O=C(Nc1ccccc1[N+](=O)[O-])c1cc(Br)ccc1Cl	7	3	5.9*	0	1	3
NC(=O)c1cc2c(ccc3ccccc32)oc1=Nc1ccccc1	3	-8	5.2*	0	-1	-8

Source: PubChem
